Data reported in publication PMC7862700, “An all-to-all approach to the identification of sequence-specific readers for epigenetic DNA modifications on cytosine”.

Columns and labels:
Test in all cases: DAPPL (digital affinity profiling via proximity ligation, sequencing); 10 mM Tris-HCl pH 7.5, 50 mM NaCl, 1 mM DTT, 4% glycerol, room temperature, 30 min; GST-TFs on glutathione beads, 16-mer random dsDNA library, 0.1% formaldehyde crosslink after washing; high values mean tight binding
Conditions in all cases: protein: recombinant; tags: N-terminal GST; dsDNA, one strand shown
ELF1 = ELF1 (Homo sapiens, UniProt P32519 1-619)
Summary of the method: (§1)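 Sequencing on an Illumina NextSeq500 followed washing, crosslinking with 0.1% formaldehyde, proximity ligation (BsaI/T4 ligase, 1 h, 37 °C) and PCR amplification of pools that had been incubated for 30 min at room temperature with 200 nmole of a random double-stranded 16-mer DNA library in Tris/NaCl/DTT/glycerol buffer. Each pool held DNA-barcoded human transcription factors, expressed in yeast as GST fusions and captured on glutathione beads, plus a tag-only sample. Binding signal is a hexamer's read frequency for a factor divided by its frequency in the tag-only sample.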

SPI1 = SPI1 (Homo sapiens, UniProt P17947 1-270)
Summary of the method: as §1

SPIC = molecular target: T1, SPIC (Homo sapiens, UniProt Q8N5J4 1-248)
T1 sequence: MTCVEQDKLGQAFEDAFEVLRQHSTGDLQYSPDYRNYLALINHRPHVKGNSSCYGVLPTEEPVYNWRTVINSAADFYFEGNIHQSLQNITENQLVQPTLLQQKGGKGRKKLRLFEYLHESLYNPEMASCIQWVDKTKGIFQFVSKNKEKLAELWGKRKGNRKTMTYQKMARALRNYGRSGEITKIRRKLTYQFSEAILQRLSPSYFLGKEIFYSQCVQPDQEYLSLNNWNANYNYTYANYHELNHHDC
Summary of the method: as §1

ETV1 = ETV1 (Homo sapiens, UniProt P50549 1-477)
Summary of the method: as §1

ETV3L = molecular target: T2, ETV3L (Homo sapiens, UniProt Q6ZN32 1-361)
T2 sequence: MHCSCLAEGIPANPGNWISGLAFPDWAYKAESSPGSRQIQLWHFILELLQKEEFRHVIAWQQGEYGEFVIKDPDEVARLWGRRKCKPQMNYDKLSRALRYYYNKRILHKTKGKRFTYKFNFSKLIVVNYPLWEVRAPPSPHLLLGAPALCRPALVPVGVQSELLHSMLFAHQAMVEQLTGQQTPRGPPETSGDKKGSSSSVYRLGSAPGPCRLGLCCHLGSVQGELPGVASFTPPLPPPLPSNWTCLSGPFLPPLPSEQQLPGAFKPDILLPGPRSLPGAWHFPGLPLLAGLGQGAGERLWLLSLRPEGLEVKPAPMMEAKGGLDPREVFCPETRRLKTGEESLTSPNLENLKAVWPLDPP
Summary of the method: as §1

SPDEF = molecular target: T3, SPDEF (Homo sapiens, UniProt O95238 1-335)
T3 sequence: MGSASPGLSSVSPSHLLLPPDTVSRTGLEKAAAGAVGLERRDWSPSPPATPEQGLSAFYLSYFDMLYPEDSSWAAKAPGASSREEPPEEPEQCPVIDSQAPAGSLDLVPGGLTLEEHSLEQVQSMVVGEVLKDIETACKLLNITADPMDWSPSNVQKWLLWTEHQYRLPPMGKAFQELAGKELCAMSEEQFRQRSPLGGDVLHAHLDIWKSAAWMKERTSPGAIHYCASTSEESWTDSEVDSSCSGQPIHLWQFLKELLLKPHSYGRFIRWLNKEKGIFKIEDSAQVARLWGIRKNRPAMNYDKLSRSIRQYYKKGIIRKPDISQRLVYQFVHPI
Summary of the method: as §1

ETV6 = ETV6 (Homo sapiens, UniProt P41212 1-452)
Summary of the method: as §1

GABPA = molecular target: T4, GABPA (Homo sapiens, UniProt Q06546 1-454)
T4 sequence: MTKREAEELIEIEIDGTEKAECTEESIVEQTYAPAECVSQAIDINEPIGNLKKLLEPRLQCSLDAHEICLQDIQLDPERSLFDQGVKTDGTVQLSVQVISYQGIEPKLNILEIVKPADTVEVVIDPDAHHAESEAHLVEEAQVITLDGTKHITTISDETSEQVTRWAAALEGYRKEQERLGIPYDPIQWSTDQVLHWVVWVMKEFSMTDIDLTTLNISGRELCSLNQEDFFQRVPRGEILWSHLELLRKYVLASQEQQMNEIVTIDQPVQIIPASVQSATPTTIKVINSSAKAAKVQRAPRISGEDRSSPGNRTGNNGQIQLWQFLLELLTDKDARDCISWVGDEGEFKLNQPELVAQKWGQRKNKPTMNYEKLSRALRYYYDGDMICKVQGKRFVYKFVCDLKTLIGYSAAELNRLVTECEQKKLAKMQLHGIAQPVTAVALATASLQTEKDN
Summary of the method: as §1

ERG = molecular target: T5, ERG (Homo sapiens, UniProt P11308 1-479)
T5 sequence: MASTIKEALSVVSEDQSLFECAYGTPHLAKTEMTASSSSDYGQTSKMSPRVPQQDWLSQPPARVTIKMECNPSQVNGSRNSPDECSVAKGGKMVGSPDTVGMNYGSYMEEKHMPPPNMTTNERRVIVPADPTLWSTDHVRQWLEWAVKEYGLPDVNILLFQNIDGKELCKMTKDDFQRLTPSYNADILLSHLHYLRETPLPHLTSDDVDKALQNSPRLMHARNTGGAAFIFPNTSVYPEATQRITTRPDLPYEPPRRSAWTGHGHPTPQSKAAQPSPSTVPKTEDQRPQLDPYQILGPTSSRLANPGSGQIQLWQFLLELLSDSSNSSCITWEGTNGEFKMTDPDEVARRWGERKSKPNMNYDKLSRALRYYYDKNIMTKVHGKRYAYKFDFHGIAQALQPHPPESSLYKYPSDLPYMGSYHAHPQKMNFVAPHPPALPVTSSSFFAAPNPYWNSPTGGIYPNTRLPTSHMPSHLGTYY
Summary of the method: as §1

EHF = molecular target: T6, EHF (Homo sapiens, UniProt Q9NZC4 1-300)
T6 sequence: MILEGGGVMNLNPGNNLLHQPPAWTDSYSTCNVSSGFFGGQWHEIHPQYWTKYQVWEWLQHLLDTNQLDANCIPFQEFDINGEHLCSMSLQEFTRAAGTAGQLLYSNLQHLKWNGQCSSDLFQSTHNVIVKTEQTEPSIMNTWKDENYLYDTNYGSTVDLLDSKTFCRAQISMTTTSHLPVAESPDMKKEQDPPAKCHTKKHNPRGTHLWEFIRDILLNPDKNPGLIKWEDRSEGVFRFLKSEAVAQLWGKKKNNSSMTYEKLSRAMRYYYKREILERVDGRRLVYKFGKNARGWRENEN
Summary of the method: as §1

ELK3 = molecular target: T7, ELK3 (Homo sapiens, UniProt P41970 1-407)
T7 sequence: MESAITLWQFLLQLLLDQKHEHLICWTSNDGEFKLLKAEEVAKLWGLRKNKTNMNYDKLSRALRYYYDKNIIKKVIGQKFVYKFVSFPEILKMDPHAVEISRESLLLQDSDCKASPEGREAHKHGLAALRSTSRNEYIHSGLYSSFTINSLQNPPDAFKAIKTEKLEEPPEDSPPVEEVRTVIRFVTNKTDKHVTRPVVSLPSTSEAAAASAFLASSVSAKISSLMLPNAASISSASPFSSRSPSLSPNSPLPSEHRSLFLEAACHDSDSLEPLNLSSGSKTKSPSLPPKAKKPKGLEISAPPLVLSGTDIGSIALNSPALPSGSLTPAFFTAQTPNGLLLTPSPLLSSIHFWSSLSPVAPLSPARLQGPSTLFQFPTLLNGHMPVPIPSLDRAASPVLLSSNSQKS
Summary of the method: as §1

ETV2 = molecular target: T8, ETV2 (Homo sapiens, UniProt O00321 1-342)
T8 sequence: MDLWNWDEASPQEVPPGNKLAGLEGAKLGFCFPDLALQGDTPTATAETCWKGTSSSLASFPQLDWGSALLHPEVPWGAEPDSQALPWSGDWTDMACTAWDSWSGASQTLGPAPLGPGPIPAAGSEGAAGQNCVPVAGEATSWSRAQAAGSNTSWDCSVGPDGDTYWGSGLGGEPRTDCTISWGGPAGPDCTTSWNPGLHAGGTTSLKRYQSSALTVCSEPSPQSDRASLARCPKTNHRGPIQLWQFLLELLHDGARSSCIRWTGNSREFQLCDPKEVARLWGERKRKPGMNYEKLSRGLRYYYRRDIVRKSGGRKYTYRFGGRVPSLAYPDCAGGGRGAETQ
Summary of the method: as §1

ELF3 = molecular target: T9, ELF3 (Homo sapiens, UniProt P78545 1-371)
T9 sequence: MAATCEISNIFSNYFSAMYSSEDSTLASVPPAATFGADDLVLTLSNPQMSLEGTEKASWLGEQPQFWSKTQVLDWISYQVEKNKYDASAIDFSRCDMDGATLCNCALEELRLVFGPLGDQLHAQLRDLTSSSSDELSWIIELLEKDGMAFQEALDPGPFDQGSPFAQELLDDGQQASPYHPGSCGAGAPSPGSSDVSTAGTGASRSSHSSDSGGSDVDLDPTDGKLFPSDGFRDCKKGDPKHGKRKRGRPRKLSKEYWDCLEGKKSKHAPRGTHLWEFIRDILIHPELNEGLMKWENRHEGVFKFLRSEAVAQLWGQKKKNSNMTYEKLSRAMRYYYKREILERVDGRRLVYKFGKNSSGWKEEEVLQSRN
Summary of the method: as §1

ELF5 = molecular target: T10, ELF5 (Homo sapiens, UniProt Q9UKW6-2 1-255)
T10 sequence: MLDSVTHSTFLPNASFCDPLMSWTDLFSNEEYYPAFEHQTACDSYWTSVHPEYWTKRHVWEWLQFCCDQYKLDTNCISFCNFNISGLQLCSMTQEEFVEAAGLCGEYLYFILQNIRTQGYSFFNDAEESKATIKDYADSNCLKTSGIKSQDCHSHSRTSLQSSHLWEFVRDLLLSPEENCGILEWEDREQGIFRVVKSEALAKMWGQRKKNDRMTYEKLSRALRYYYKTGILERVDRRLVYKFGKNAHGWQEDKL
Summary of the method: as §1

ETV3 = molecular target: T11, ETV3 (Homo sapiens, UniProt P41162-2 1-143)
T11 sequence: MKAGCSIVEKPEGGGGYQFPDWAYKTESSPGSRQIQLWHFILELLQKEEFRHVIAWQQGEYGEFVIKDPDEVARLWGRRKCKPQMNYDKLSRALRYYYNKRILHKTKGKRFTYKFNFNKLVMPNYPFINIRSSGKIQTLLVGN
Summary of the method: as §1

Sequence of ETV1 (P50549 whole entry): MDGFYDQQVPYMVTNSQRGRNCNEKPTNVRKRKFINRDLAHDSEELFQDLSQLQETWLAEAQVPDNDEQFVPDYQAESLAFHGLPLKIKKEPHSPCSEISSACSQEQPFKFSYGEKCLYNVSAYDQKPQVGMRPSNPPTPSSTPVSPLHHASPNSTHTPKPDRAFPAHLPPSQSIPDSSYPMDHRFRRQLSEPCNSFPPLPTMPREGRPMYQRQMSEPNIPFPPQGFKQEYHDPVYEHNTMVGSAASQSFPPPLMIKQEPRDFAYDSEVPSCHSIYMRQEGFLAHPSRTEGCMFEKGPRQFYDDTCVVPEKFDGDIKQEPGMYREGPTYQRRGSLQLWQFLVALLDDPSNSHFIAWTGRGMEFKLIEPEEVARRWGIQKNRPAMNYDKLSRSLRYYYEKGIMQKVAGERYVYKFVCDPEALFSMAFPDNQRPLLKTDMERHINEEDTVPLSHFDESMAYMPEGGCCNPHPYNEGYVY
Sequence of ETV6 (P41212 whole entry): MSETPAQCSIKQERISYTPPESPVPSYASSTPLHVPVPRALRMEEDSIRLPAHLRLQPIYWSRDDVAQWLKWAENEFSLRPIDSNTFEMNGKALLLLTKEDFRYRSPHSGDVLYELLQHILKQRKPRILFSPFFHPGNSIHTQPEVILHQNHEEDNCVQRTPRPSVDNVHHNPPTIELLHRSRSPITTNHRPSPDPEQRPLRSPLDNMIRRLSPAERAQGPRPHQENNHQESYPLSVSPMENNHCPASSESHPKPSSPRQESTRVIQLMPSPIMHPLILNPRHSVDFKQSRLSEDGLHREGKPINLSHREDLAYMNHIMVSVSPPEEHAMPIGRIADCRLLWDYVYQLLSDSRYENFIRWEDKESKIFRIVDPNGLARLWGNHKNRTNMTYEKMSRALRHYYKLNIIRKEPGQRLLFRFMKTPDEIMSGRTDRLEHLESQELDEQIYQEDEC
Sequence of ELF1 (P32519 whole entry, the tested form may be a part): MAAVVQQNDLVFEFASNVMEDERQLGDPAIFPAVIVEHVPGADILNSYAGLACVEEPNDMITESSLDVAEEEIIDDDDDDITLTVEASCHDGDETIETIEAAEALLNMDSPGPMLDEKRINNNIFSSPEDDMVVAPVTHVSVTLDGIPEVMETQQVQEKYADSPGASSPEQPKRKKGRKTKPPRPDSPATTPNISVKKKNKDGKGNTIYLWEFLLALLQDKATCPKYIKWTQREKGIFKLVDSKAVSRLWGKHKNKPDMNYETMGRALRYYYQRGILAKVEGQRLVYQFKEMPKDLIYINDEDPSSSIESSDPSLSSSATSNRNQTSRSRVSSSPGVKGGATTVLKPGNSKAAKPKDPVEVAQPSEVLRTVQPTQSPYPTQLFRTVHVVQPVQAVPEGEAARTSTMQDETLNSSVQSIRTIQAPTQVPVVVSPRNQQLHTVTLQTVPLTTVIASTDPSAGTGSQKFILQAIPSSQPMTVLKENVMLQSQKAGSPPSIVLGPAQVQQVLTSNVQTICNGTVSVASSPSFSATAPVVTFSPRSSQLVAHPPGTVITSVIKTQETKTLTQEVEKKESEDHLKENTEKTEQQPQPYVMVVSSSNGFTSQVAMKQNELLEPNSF

CACGGC
binding signal (ELF1): 1.04 fold enrichment (6-mer frequency, TF over GST control) | binding signal (SPI1): 1.01 fold enrichment (6-mer frequency, TF over GST control) | binding signal (SPIC): 1.03 fold enrichment (6-mer frequency, TF over GST control) | binding signal (ETV1): 1 fold enrichment (6-mer frequency, TF over GST control) | binding signal (ETV3L): 1.07 fold enrichment (6-mer frequency, TF over GST control) | binding signal (SPDEF): 1.03 fold enrichment (6-mer frequency, TF over GST control) | binding signal (ETV6): 1.05 fold enrichment (6-mer frequency, TF over GST control)

ACGAGC
binding signal (GABPA): 1.01 fold enrichment (6-mer frequency, TF over GST control) | binding signal (ERG): 1.01 fold enrichment (6-mer frequency, TF over GST control) | binding signal (EHF): 1.02 fold enrichment (6-mer frequency, TF over GST control) | binding signal (ELK3): 1.03 fold enrichment (6-mer frequency, TF over GST control) | binding signal (SPIC): 1.06 fold enrichment (6-mer frequency, TF over GST control) | binding signal (ETV2): 1.04 fold enrichment (6-mer frequency, TF over GST control) | binding signal (ELF3): 1.01 fold enrichment (6-mer frequency, TF over GST control)

ATGAGG
binding signal (GABPA): 1.03 fold enrichment (6-mer frequency, TF over GST control) | binding signal (SPI1): 1.4 fold enrichment (6-mer frequency, TF over GST control) | binding signal (SPIC): 1.06 fold enrichment (6-mer frequency, TF over GST control) | binding signal (ELF3): 1.17 fold enrichment (6-mer frequency, TF over GST control) | binding signal (ETV1): 1.01 fold enrichment (6-mer frequency, TF over GST control) | binding signal (ELF5): 1.11 fold enrichment (6-mer frequency, TF over GST control) | binding signal (ETV3): 1.01 fold enrichment (6-mer frequency, TF over GST control)
